Assay [1] in a line: Quantitative High-Throughput drug screen in 47 multiple myeloma cell lines against the NCATS MIPE library collection: OPM2_DSMZ cell viability assay (AID 1919872). Note: nearly all actives have a fitted effect of over 30% in size. Note: potency is the fitted concentration of half-maximal effect. A digest of the protocol: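 Luminescent ATP measurement with CellTiter-Glo gives viability, scaled between DMSO-only wells (100%) and media-only wells (0%). Cells, 500 per well, faced library compounds for 48 hours at 37C.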

The nature of assay [2]: Quantitative High-Throughput drug screen in 47 multiple myeloma cell lines against the NCATS MIPE library collection: KMS11_JCRBsus cell viability assay (AID 1919873). Note: nearly all actives have a fitted effect of over 50% in size. Note: potency is the fitted concentration of half-maximal effect. The method, boiled down: (§1)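 ATP-based CellTiter-Glo luminescence after 48 h drug exposure (37 °C, 5% CO2) of 500 myeloma cells per well. DMSO-only wells set 100% viability, media-only wells 0%; MIPE 4.0 library added by pin tool.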

A short description of assay [3]: Quantitative High-Throughput drug screen in 47 multiple myeloma cell lines against the NCATS MIPE library collection: KMS28BM_JCRB cell viability assay (AID 1919874). Note: nearly all actives have a fitted effect of over 35% in size. Note: potency is the fitted concentration of half-maximal effect. A digest of the protocol: as §1
The nature of assay [4]: qHTS drug screen for cell cycle checkpoint inhibitors in PARPi-resistant BRCA-mutant ovarian cancer cell lines. (AID 1963452; calls by dose curve). The conditions noted are these: PEO1/OlaR viability, CellTiter-Glo luminescence, 96 h, stronger effect = lower value. The method, boiled down: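 PEO1, PEO4 and PEO1/OlaR ovarian cancer cells, 600 per well, exposed 96 h at 37C to a dilution series. Viability read by CellTiter-Glo luminescence, normalized to DMSO and empty wells; activity summarized as Z-AUC.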

Assay [5] in a line: qHTS profiling for inhibitors of Plasmodium falciparum proliferation (AID 504749).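 For activity, negative = inhibition: 0% = DMSO vehicle and full inhibition = artemisinin control.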 Note: nearly all actives have a fitted effect of over 60% in size. Note: potency is the fitted concentration of half-maximal effect. Conditions: P. falciparum in erythrocytes, SYBR Green DNA, 72 h. A digest of the protocol: (§2)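 SYBR Green fluorescence of parasite DNA, read after lysis and overnight dark incubation, measured growth over 72 h in erythrocyte culture at 0.3% parasitemia and 2.5% hematocrit. Data normalised to DMSO and 0.29 uM artemisinin, with plate-drift correction.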

For assay [6], the system named is 3D7. Described as above. The conditions noted are these: P. falciparum in erythrocytes, SYBR Green DNA, 72 h; series mostly up to 28.7 µM. A digest of the protocol:
as §2

Assay [7] concerns 7G8. The assay is described as above. The conditions noted are these: P. falciparum in erythrocytes, SYBR Green DNA, 72 h; series mostly up to 28.7 µM. A digest of the protocol:
as §2

Assay [8] concerns AA1029. The description is as above. Conditions: P. falciparum in erythrocytes, SYBR Green DNA, 72 h; series mostly up to 28.7 µM. The method, boiled down:
as §2

The nature of assay [9]: qHTS for identification of novel therapeutic agents for treatment of microphthalmiaassociated transcription factor (MiT) renal cell carcinoma (RCC) (AID 1963991; calls by dose curve; note: potency is the fitted concentration of half-maximal effect). The conditions noted are these: CellTiter-Glo, 48 h; for Potency: active = Z-AUC below -0.8 in all three lines; for z-score: stronger effect = lower value. The method, boiled down: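 Three TFE3-fusion RCC cell lines (UOK109, UOK124, UOK145), 500 cells/well, were exposed to the 1912-compound MIPE 4.0 library for 48 hours at 37 C. Viability was read by CellTiter-Glo luminescence, normalised to DMSO (100%) and empty wells (0%), with 11-concentration curve fits.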

Setting [10] is: measured here: PEO1 parental Z-AUC.
Setting [11] is: TFE3-RCC UOK109 viability, measured here: UOK109 Z-AUC.
Where [12] appears, read: TFE3-RCC viability, measured here: UOK124 Z-AUC.
Setting [13] is: TFE3-RCC viability, measured here: UOK145 Z-AUC.
Setting [14] is: at 28.7 µM (top of the series), parasite line A.
[15] abbreviates: at 28.7 µM (top of the series), parasite line B.

SMILES strings stand for the structures. “And” between values parts separate entries of the source, which are not always exact repeats. Equal values may be shown once. Inconclusive results are not listed. The source made the active and inactive calls. Unless noted, calls come from the whole dose curve; as a rule, active = well fitted curve in the direction sought with a large enough effect; inconclusive = small, poorly fitted or top-dose-only effect, or another doubt; inactive = no such curve, though single readings can be large; an effect the other way counts as inactive or inconclusive.

For the compound `Cc1cc(NS(=O)(=O)c2ccc(N)cc2)no1`, the Potency entry in [1], in assay [2] and in [3] was “inactive” in each case.

On to `CC1(C)[C@H](C(=O)O)N2C(=O)C[C@H]2S1(=O)=O`, for which the Potency result in assay [1], in assay [2] and in [3] was “inactive” throughout.

With `COC(=O)Nc1nc2ccc(Sc3ccccc3)cc2[nH]1`, the Potency in assay [1] is 3320 nM (active); in assay [2], 935 nM (active); in assay [3], 935 nM (active). For the same compound, the Z-AUC in assay [4] is -0.927 (inactive); in assay [4] (setting [10]), -0.935; in assay [4] (measured here: PEO4 Z-AUC) it was -0.94. Moreover, the activity, negative = inhibition in assay [5] (at 12.8 µM (top of the series), parasite line A) is 5.04% (inactive); in assay [5] (at 12.8 µM (top of the series), parasite line B), -0.246% (inactive). The Potency result in assay [6], in [7] and in [8] was “inactive” in each case.

Regarding `Nc1nc(F)nc2c1ncn2[C@@H]1O[C@H](CO)[C@@H](O)[C@@H]1O`, the Potency was 833 nM (active) in [1], 296 nM (active) in assay [2], 526 nM (active) in assay [3] and 372 nM (active) in [9] (TFE3-RCC UOK109 viability). For the same compound, the Z-AUC in assay [4] was 0.0458 (inactive); in assay [4] (setting [10]), 0.0902; in [4] (measured here: PEO4 Z-AUC), 0.704. Further, the z-score in assay [9] (setting [11]) was -1.54; in assay [9] (setting [12]), -1.3; in [9] (setting [13]), -1.61.

Consider `COc1cc2nc(N3CCCN(C)CC3)nc(NC3CCN(Cc4ccccc4)CC3)c2cc1OC`, for which the Potency was 7430 nM (active) in assay [1], 4690 nM (active) in [2] and 10500 nM (active) in assay [3]. The Z-AUC in assay [4] was 0.899 (inactive); in assay [4] (setting [10]), 0.933; in assay [4] (measured here: PEO4 Z-AUC), 0.922.

As for `O=P(O)(O)C(O)(Cc1cccnc1)P(=O)(O)O`, the Potency entry in [1], in assay [2], in assay [3], in [6], in [7] and in assay [8] was “inactive” throughout. Further, the figures for the Z-AUC in assay [4], in assay [4] (setting [10]) and in [4] (measured here: PEO4 Z-AUC) were 0.331 (inactive), 0.503 and 0.956, respectively. The values for the z-score in [9] (setting [11]), in assay [9] (setting [12]) and in assay [9] (setting [13]) were 0.388, 0.644 and 0.537, respectively. Also, the results for the activity, negative = inhibition in assay [5] (setting [14]) and in [5] (setting [15]) were 11.1% (inactive) and 6.62% (inactive), respectively.

As for `CN(C)c1ccc(C(=C2C=CC(=[N+](C)C)C=C2)c2ccc(N(C)C)cc2)cc1`, the Potency is 166 nM (active) in assay [1]; 26.4 nM (active) in [2]; 74.3 nM (active) in assay [3]; 1180 nM (active) in assay [9] (TFE3-RCC UOK109 viability); 224 nM (active) in [5] (parasite line A); 282 nM (active) in assay [5] (parasite line B). Also, the Potency in assay [6] is 282 nM (active); in [7] it was 251 nM (active); in assay [8], 355 nM (active). The Z-AUC is -1.19 (inactive) in assay [4], -1.68 in [4] (setting [10]) and -1.8 in assay [4] (measured here: PEO4 Z-AUC). The z-score in assay [9] (setting [11]) was -1.93; in assay [9] (setting [12]) it was -2.26; in assay [9] (setting [13]) it was -1.8.

On to `Cc1ccc(S(=O)(=O)N[C@@H](Cc2ccccc2)C(=O)CCl)cc1`, for which the Potency in assay [1] is 18700 nM (active); in assay [2] it was 9350 nM (active); in assay [3] it was 11800 nM (active). For the same compound, the values for the Z-AUC in assay [4], in [4] (setting [10]) and in assay [4] (measured here: PEO4 Z-AUC) were 1.05 (inactive), 1.44 and 1.24, respectively.

On to `COc1ccc2c(c1)c(CC(=O)OCC(=O)O)c(C)n2C(=O)c1ccc(Cl)cc1`, for which the Potency result in [1], in assay [2] and in assay [3] was “inactive” each time.

`CC(C)NCC(O)c1ccc(NS(C)(=O)=O)cc1` (stereo not given): the Potency result in assay [1], in [2], in assay [3], in assay [6], in [7] and in assay [8] was “inactive” throughout. Also, the Z-AUC in assay [4] is -0.911 (inactive); in assay [4] (setting [10]) it was 1.13; in assay [4] (measured here: PEO4 Z-AUC), 0.42. Also, the activity, negative = inhibition was -2.6% (inactive) and 1.55% (inactive) in assay [5] (setting [14]); 9.61% (inactive) and 12.6% (inactive) in assay [5] (setting [15]).

`COCCCOc1cc(C[C@@H](C[C@H](N)[C@@H](O)C[C@H](C(=O)NCC(C)(C)C(N)=O)C(C)C)C(C)C)ccc1OC`: the Potency result in [1], in [2] and in assay [3] was “inactive” in each case.

Source of the values: PubChem BioAssay (NCATS).
